Data published in PubChem BioAssay (NCI).
Compounds without any hit were thinned out: in the full panel of roughly 83,000, 20% have a hit.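 Step 1: grow cells in 96-well plates. Step 2: add test compound at a single concentration. Step 3: incubate 48 h. Step 4: record percent growth.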 Values without a mark were called inactive. Active and inactive are the calls of the source.

test system: OVCAR-8 ovarian; experiment: NCI-60 one-dose screen, 48 h (100 = growth as untreated, 0 = no growth, -100 = all killed); settings: 10 µM unless noted
Description: Growth inhibition of the OVCAR-8 human tumor cell line is measured as a screen for anti-cancer activity. Cells are grown in 96 well plates and exposed to the test compound for 48 hours. Compounds are tested at a single concentration, which is 10^-5 M for most compounds. The reported endpoint is percent growth (GI% or GIPRCNT), where numbers from 0 - 100% represent growth inhibition, and numbers from -100% - 0 represent cell death. For example, a value of 40 represents 60% growth inhibition. A value of 0 means no net growth occurred over the course of the experiment. A value of -40 indicates 40% of cells at the beginning of the experiment died by the end of the experiment. A value of -100 means all cells are dead at the end of the experiment.
NCI-60 Human Tumor Cell Lines Screen was performed using the standard one-dose NCI protocol, which is described in more detail at https://dtp.cancer.gov/discovery_development/nci-60/default.htm.
Compounds with GIPRCNT values below 10 were considered active. Activity score was based on GIPRCNT using the following formula: […]
Score is 0 for GIPRCNT values of 100 or above, 50 for GIPRCNT values of 0, and 100 for GIPRCNT values of -100.

Question: CCOC(=O)c1nn(C2CCCCO2)c2ccc(NS(=O)(=O)c3ccc(C)cc3)cc12 (stereo not given) was tested. Which growth did it give?
Answer: Its growth is 96.9%.

Question: CCOC(=O)c1sc2nc(-c3cc(OC)c(OC)c(OC)c3)nc(N3CCOCC3)c2c1C was tested. Which growth did it give?
Answer: Its growth is 44.1%.

Question: Which growth does the source give for Clc1ccccc1/C=N\Nc1ccccn1 here?
Answer: The growth was 90.1%.

Question: CSc1nc(=S)c2nc(SC)n(-c3ccccc3)c2[nH]1 was tested. Which growth did it give?
Answer: The growth was 100%.

Question: With Cc1cnc(N)nc1OCCNC(=O)c1cccc(-c2ccc(S(=O)(=O)Nc3ccc4c(c3)N(C(=O)C3CC3)CCC4)cc2)c1 as the molecule, how does the growth read?
Answer: The growth was 67.4%.

Question: O=C(Oc1ccc(Cl)cc1[N+](=O)[O-])Oc1ccc(Cl)cc1[N+](=O)[O-] was tested. Which growth did it give?
Answer: The growth was 108%.

Question: Which growth does the source give for CN(C)C(=S)Sc1ccc([N+](=O)[O-])cc1[N+](=O)[O-] here?
Answer: Its growth is 18.7%.

Question: With Cc1cc(C)nc(SCC(=O)Nc2cccc(N=Cc3ccccc3O)c2)n1 as the molecule, how does the growth read?
Answer: The growth was 103%.

Question: Which growth does the source give for COc1ccc(C(C(=O)O)c2ccc(OC)cc2)cc1 here?
Answer: The growth was 113%.

Question: How did the growth turn out when O=C(N/N=C\c1cc(Cl)ccc1O)N/N=C/c1cc(Cl)ccc1O was run?
Answer: Its growth is 43.4%.

Question: For O=S(=O)(NCCNc1nccc(-c2c(-c3cccc(F)c3)nc3occn23)n1)c1ccc(C(F)(F)F)cc1, which growth is on record?
Answer: The growth was 87.5%.

Question: Which growth does the source give for Cc1ccc(-n2nc3n(/c2=N\C(=O)NS(=O)(=O)c2ccc(C)cc2)CCN3C2=NCCN2)cc1 here?
Answer: The growth was 103%.

Question: For O=C(NCCO)c1cccnc1, which growth is on record?
Answer: The growth was 102%.

Question: For NC(=S)Cc1ccccc1, which growth is on record?
Answer: Its growth is 103%.

Question: How did the growth turn out when CN(C)Cc1ccc[nH]1 was run?
Answer: The growth was 95.1%.

Question: CC[C@@](C)(NC(=O)[C@H](C)NC(=O)CCNC(=O)C(C)(C)NC(=O)[C@H](C)NC(=O)[C@@H]1CCCN1C(=O)[C@@](C)(CC)NC(=O)[C@H](Cc1ccccc1)NC(=O)C1CCCN1C(=O)C(C)(C)NC(=O)C1CCCN1C(=O)C(C)(C)NC(C)=O)C(=O)NCCC(=O)N[C@@H](CC(C)C)C(=O)NC(C)(C)C(=O)NCCC(=O)N[C@@H](CC(C)C)C(=O)NC(C)(C)C(=O)NC(C)(C)C(=O)N[C@@H](CC(C)C)C(=O)NCCC(=O)NCO (stereo not given in full) was tested. Which growth did it give?
Answer: The growth was -82% (active).

Question: COc1ccc(/C=C(/C(=O)c2ccc(Cl)cc2)C(=O)C(F)(F)F)cc1 was tested. Which growth did it give?
Answer: The growth was 102%.

Question: Which growth does the source give for CC(C)=CCC[C@](C)(O)[C@H]1CC[C@]2(C)[C@@H]1CC[C@@H]1[C@@]3(C)CC[C@H](OC(=O)CCC(=O)O)C(C)(C)[C@@H]3CC[C@]12C here?
Answer: Its growth is 24.7% [100 µM].

Question: For O=C(NCCCNC(=O)OCc1ccc2c(Br)cc(Br)c(O)c2n1)OCc1ccc2c(Br)cc(Br)c(O)c2n1, which growth is on record?
Answer: The growth was -14.6% (active).

Question: How did the growth turn out when O=C(N=c1n(-c2ccccc2)nc2n1CCN2C1=NCCN1)c1ccc(Cl)cc1 was run?
Answer: Its growth is 98.7%.

Question: How did the growth turn out when COc1cc(C)cc2oc3oc(=O)c(C(=O)c4cc5cc(Br)ccc5o4)cc3c(=O)c12 was run?
Answer: Its growth is 104%.

Question: With CCOC(=O)C(C(C)=O)c1nc2sc3cc(Cl)c(Cl)cc3n2c(=O)c1C#N (stereo not given) as the molecule, how does the growth read?
Answer: Its growth is 92.8%.

Question: Which growth does the source give for O=C1Cc2c(sc3c(F)cccc23)C(c2ccccc2[N+](=O)[O-])N1 (stereo not given) here?
Answer: The growth was 107%.

Question: Which growth does the source give for O=C(N/N=C/c1c(Cl)cccc1Cl)c1cccc(Nc2ccnc(C(F)(F)F)c2)c1 here?
Answer: The growth was 89.9%.

Question: Which growth does the source give for O=C(NCc1ccc(Cn2c(=O)sn(-c3ccccc3)c2=O)cc1)OCc1ccc2c(Br)cc(Br)c(O)c2n1 here?
Answer: Its growth is 0.865% (active).

Question: For O=C1COCCN1c1ccc(NCc2cn(Cc3cccc4ccccc34)c3ccccc23)cc1, which growth is on record?
Answer: The growth was 83.4%.

Question: COc1ccc(C2NC(=O)C(C#N)c3c2sc2c(F)cccc32)cc1 (stereo not given) was tested. Which growth did it give?
Answer: The growth was 69.8%.

Question: How did the growth turn out when C=C(C)[C@@H]1CC[C@]2(c3ncc(C)o3)CC[C@]3(C)[C@H](CC[C@@H]4[C@@](C)(CCC#N)[C@H](C(=C)C)CC[C@]43C)[C@@H]12 was run?
Answer: Its growth is -78.1% [100 µM] (active).

Question: With CCCSc1nc(N)nc2nc[nH]c12 as the molecule, how does the growth read?
Answer: The growth was 99.8%.

Question: Which growth does the source give for Cc1ccc(-c2cc(O)c(-c3ccc(C)cc3C)cc2O)c(C)c1 here?
Answer: Its growth is 47.7%.

Question: With COC(=O)[C@]1(C)CC[C@]2(C)CC[C@]3(C)C(=CC(=O)[C@@H]4[C@@]5(C)CCC(=O)NC(C)(C)[C@@H]5CC[C@]43C)[C@@H]2C1 as the molecule, how does the growth read?
Answer: Its growth is -39.8% [100 µM] (active).

Question: How did the growth turn out when COc1ccc(C(=O)/C=C/c2ccccn2)c(O)c1 was run?
Answer: Its growth is 92.6%.

Question: Which growth does the source give for Fc1ccc(NC(=S)c2ccccc2)cc1 here?
Answer: Its growth is 102%.

Question: For Nc1cccc2c1C(=O)c1cccc(NC(=O)c3ccccc3)c1C2=O, which growth is on record?
Answer: Its growth is 34.4%.

Question: For COc1cc(/C=C/C(=O)/C=C/c2ccc(-n3ccnc3)cc2)ccc1O, which growth is on record?
Answer: The growth was 29.2%.

Question: With CC(=O)n1cc(C=O)c2ccccc21 as the molecule, how does the growth read?
Answer: The growth was 86.7%.

Question: C[C@H]1[C@H](C)CC[C@]2(COC(=O)CCC(=O)O)CC[C@]3(C)C(=CC[C@@H]4[C@@]5(C)CCCNC(C)(C)[C@@H]5CC[C@]43C)[C@H]12 was tested. Which growth did it give?
Answer: Its growth is 69.8% [100 µM].

Question: Which growth does the source give for CCCOc1ccc(-c2nc(-c3ccc(N)cc3)cs2)cc1 here?
Answer: Its growth is 87%.

Question: With Cn1c(=O)c(C#N)c(-c2ccco2)n2c(S(=O)(=O)Cc3ccccc3)nnc12 as the molecule, how does the growth read?
Answer: The growth was 48.9%.

Question: Which growth does the source give for O=C(Nc1ccc(F)cc1)c1ccccc1 here?
Answer: Its growth is 105%.
